The source of these data is PubChem BioAssay (NCATS).

Records with an inconclusive call do not appear. A number with no mark means an inactive call. Active and inactive are the calls of the source. Calls come from the whole dose curve; as a rule, active = well fitted curve in the direction sought with a large enough effect; inconclusive = small, poorly fitted or top-dose-only effect, or another doubt; inactive = no such curve, though single readings can be large; an effect the other way counts as inactive or inconclusive.

In assay [1] the target is N-terminal Xaa-Pro-Lys N-methyltransferase 1 (Homo sapiens) (UniProt Q9BV86). Description: qHTS Assay for Inhibitors of N-terminal methyltransferase 1 (NTMT1): LOPAC validation of the NTMT1 SAHH-coupled ThioGlo3 Assay (AID 1347143). Note: nearly all actives have a fitted effect of over 70% in size. Note: potency is the fitted concentration of half-maximal effect. Put shortly: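 Fluorescence read-out (excitation 340nm, emission 450nm) of SAH-derived thiol, measured via SAHH coupling and ThioGlo3, taken immediately and after a 30 min room-temperature reaction, then normalized to the background read. Enzyme: NTMT1 at 125nM; cofactor SAM 100uM in the added reagent.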
Chain of N-terminal Xaa-Pro-Lys N-methyltransferase 1 (Homo sapiens) (Q9BV86 whole entry, looked up): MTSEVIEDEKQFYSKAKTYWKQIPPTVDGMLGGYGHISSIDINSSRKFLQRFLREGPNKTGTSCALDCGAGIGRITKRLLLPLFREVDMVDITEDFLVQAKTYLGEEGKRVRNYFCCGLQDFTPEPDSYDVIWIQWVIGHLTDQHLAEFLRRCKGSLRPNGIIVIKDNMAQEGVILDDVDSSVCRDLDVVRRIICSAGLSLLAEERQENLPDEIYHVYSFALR

The subject of assay [2] is Zika virus NS2B-NS3 protease (unlinked). As to the kind of experiment: Optimization of GU AMC qHTS for Zika virus inhibitors: Unlinked NS2B-NS3 protease assay (AID 1347151). Note: nearly all actives have a fitted effect of over 80% in size. Note: potency is the fitted concentration of half-maximal effect. In a few lines:
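Noncovalent NS2B hydrophilic domain–NS3 protease complex (25 nM final) in 10 mM Tris-HCl pH 8.0, 0.01% Tween 20; AMC substrate, room temperature 15 min (~20% conversion); fluorescence change normalized, 4-parameter Hill fit.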
(In qHTS, concentration-response curves come from the screen itself.)

Assay [3] can be described thus: qHTS of pediatric cancer cell lines to identify multiple opportunities for drug repurposing: Confirmatory screen for Saos-2 cells (AID 1347127).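 For activity change, negative = cytotoxic: plate controls were DMSO for no effect and bortezomib for full effect.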 Note: nearly all actives have a fitted effect of over 60% in size. Note: potency is the fitted concentration of half-maximal effect. In a few lines:
(§1)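 Cells (500-1,000/well) in growth media were settled 5 h at 37 degrees C, then given compounds for 48 h. Viability was read as CellTiter-Glo luminescence. Primary runs used MIPE at 11 points (0.78 nM-46 µM) and NPC at 8 points (0.59 nM-46 µM); follow-ups used 11 points.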

Assay [4] is described as follows: qHTS of pediatric cancer cell lines to identify multiple opportunities for drug repurposing: Confirmatory screen for SK-N-SH cells (AID 1347129).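 For activity change, negative = cytotoxic: plate controls were DMSO for no effect and bortezomib control for full effect.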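 Note: cells exposed to compound for 48 h before viability read; nearly all actives have a fitted effect of over 60% in size.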 Note: potency is the fitted concentration of half-maximal effect. In a few lines: as §1
Assay [5] is described as follows: qHTS of pediatric cancer cell lines to identify multiple opportunities for drug repurposing: Confirmatory screen for OHS-50 cells (AID 1347128). For activity change, negative = cytotoxic: % is set by controls: 0 for no effect and ±100 for the full control effect.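 Note: compound exposure lasted 48 h at 37 degrees C; nearly all actives have a fitted effect of over 55% in size.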 Note: potency is the fitted concentration of half-maximal effect. In a few lines:
as §1

For assay [6], the system named is Zika virus NS2B-NS3 protease. Description: Primary screen GU AMC qHTS for Zika virus inhibitors (AID 1347154).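 Note: 0% = no-inhibitor control and -100% = no-enzyme control; nearly all actives have a fitted effect of over 70% in size.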 In a few lines:
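Unlinked Zika NS2B hydrophilic domain/NS3 protease domain noncovalent complex (25 nM final) in 10 mM Tris-HCl pH 8.0, 0.01% Tween 20, with AMC peptide substrate. Fluorescence (ex 340, em 450 nm) change over 15 min, room temperature; percent inhibition fitted to 4-parameter Hill equation.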

The target in another assay is Furin (Homo sapiens) (UniProt P09958). As to the kind of experiment: Furin counterscreen qHTS for Zika virus inhibitors (AID 1347149). Note: nearly all actives have a fitted effect of over 70% in size. Note: potency is the fitted concentration of half-maximal effect. In a few lines: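 Fluorogenic cleavage of BOC-RVRR-AMC (2 microM final, Km ~15 µM) was monitored (ex 340, em 450 nm) at 37C after 15 min RT preincubation of 5 nM furin with compounds in HEPES pH 7.0 buffer with CaCl2 and Triton X-100. Percent inhibition was fitted to a 4-parameter Hill curve.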
Chain of Furin (Homo sapiens) (P09958 whole entry, looked up): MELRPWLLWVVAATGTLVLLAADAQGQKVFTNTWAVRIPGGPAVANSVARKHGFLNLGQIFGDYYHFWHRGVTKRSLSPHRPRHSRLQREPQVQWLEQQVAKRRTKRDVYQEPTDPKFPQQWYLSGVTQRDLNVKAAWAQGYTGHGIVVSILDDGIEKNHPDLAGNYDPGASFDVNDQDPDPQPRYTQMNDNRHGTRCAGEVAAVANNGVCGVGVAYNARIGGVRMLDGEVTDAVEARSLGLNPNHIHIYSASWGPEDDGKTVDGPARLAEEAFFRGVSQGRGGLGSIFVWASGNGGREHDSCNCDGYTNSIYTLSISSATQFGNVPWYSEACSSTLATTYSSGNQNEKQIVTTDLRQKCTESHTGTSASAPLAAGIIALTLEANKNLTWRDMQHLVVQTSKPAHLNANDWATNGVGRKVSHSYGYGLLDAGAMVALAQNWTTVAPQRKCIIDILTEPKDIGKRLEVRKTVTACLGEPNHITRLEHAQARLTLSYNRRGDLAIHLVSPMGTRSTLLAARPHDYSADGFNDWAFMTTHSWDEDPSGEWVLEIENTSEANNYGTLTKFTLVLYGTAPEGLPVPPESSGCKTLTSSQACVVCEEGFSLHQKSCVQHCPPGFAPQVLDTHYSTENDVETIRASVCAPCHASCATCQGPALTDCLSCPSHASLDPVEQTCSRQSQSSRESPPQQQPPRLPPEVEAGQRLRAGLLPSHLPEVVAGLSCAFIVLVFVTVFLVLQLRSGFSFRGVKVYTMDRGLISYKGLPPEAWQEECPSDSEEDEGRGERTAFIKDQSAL
A general note: A counterscreen serves to expose hits that act by an unwanted route or on another target.

For assay [7], the system named is Zika virus NS2B-NS3 protease (linked construct). As to the kind of experiment: Confirmatory screen NINDS AMC qHTS for Zika virus inhibitors (AID 1347152).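 Note: AMC fluorescence gain from cleaved Bz-Nle-KRR-AMC substrate over 15 min; top concentration of the series differs between compounds; 0% = no-inhibitor control and -100% = no-enzyme control; nearly all actives have a fitted effect of over 70% in size.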 In a few lines:
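Linked NS2B-NS3 protease, 1 nM, in 10 mM Tris-HCl pH 8.0, 0.01% Tween 20; compounds preincubated 15 min at room temperature. Nle-KRR-AMC 10 microM (Km 18.3 µM); 15-min fluorescence change (340/450 nm) fitted to 4-parameter Hill.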

Assay [8] deals with Zika virus NS2B-NS3 protease (unlinked complex). Description: Confirmatory screen GU AMC qHTS for Zika virus inhibitors (AID 1347153). Put shortly:
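Compounds were preincubated 15 min at room temperature with 25 nM noncovalent NS2B-NS3 protease at pH 8.0; AMC substrate added at 10 microM and 15-min fluorescence gain (340/450 nm) converted to percent inhibition, fitted 4-parameter.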

Assay [9] has the same test system. Description: Primary screen GU Rhodamine qHTS for Zika virus inhibitors: Unlinked NS2B-NS3 protease assay (AID 1347159). Note: % is set by controls: 0 for no effect and ±100 for the full control effect; nearly all actives have a fitted effect of over 60% in size. Put shortly: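 Percent inhibition derives from the 15-min fluorescence change (ex 480, em 540 nm), normalized to no-enzyme and no-inhibitor wells. Reactions contained 25 nM NS2B-NS3 complex and 1.5 microM substrate in 10 mM Tris-HCl pH 8.0.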

On to `CCn1ccnc1CC1COc2ccccc2O1` (stereo not given), for which the Potency entry in [1] and in assay [2] was “inactive” each time.
Consider `Nc1nc(N)c2nc(-c3ccccc3)c(N)nc2n1`, for which the Potency result in [3], in [4] and in [2] was “inactive” throughout.
For the molecule `CN(C)CCCN1c2ccccc2Sc2ccccc21`, the Potency in [1] was 44.7 µM (active). For the same molecule, the Potency result in [2] was “inactive”.
With `NCCCNCCSP(=O)(O)O`, the activity change, negative = cytotoxic is -1.29% [at 9.58 µM] in [3], 0.588% [at 9.58 µM] in assay [5] and -2.99% [at 9.52 µM] in [4]. Moreover, the Potency result in assay [1] and in assay [2] was “inactive” throughout.
In the case of `CCOC(=O)C1=C(C)NC(C)=C(C(=O)OC)C1c1cccc(Cl)c1Cl` (stereo not given), the Potency in [1] was 56.2 µM (active); in assay [2], 26.7 µM (active).
On to `CN1C[C@H](C(=O)N[C@]2(C)O[C@@]3(O)[C@@H]4CCCN4C(=O)[C@H](Cc4ccccc4)N3C2=O)C[C@@H]2c3cccc4[nH]cc(c34)C[C@H]21`, for which the Potency result in assay [3], in [5], in assay [1] and in assay [2] was “inactive” each time.
As to `C[C@]12CC[C@@H]3c4ccc(O)cc4C[C@@H](CCCCCCCCCS(=O)CCCC(F)(F)C(F)(F)F)[C@H]3[C@@H]1CC[C@@H]2O` (stereo not given in full), the Potency result in [3], in assay [5], in [4], in [1] and in assay [2] was “inactive” each time. The molecule was classed as inactive in assay [6].
Regarding `COC(=O)[C@H]1[C@H]2C[C@@H]3c4[nH]c5cc(OC)ccc5c4CCN3C[C@H]2C[C@@H](OC(=O)c2cc(OC)c(OC)c(OC)c2)[C@@H]1OC`, the Potency in assay [1] was 56.2 µM (active); in the assay with Furin (Homo sapiens), 27.1 µM (active); in assay [2], 15 µM (active). Besides, the molecule was classed as inactive in [7], in [8] and in assay [9].
For `O=C1NCN(c2ccccc2)C12CCN(CCCC(c1ccc(F)cc1)c1ccc(F)cc1)CC2`, the Potency result in assay [1] and in assay [2] was “inactive” throughout.
As to `CN/C(=C\[N+](=O)[O-])NCCSCc1ccc(CN(C)C)o1`, the Potency entry in assay [3], in assay [5], in assay [4] and in assay [2] was “inactive” in each case.
On to `CN(C)C(=O)Oc1ccc[n+](C)c1`, for which the Potency result in [1] and in assay [2] was “inactive” in each case.
As to `CCN(CC)CC(=O)Nc1c(C)cccc1C`, the Potency entry in assay [1] and in assay [2] was “inactive” each time.
Take `CCN(Cc1ccncc1)C(=O)C(CO)c1ccccc1` (stereo not given): the Potency result in assay [1] and in assay [2] was “inactive” each time.
In the case of `CN1C(=O)CC[C@H]1c1cccnc1`, the Potency result in assay [1] was “inactive”.
As to `CO[C@@]1(NC(=O)CSCC#N)C(=O)N2C(C(=O)O)=C(CSc3nnnn3C)CS[C@@H]21`, the Potency result in [1] and in assay [2] was “inactive” each time.
`CN(C)CCOC(=O)COc1ccc(Cl)cc1`: in [1], the Potency was 56.2 µM (active). For the same molecule, the Potency entry in assay [2] was “inactive”.
Consider `C[C@]12C=CC(=O)C=C1CC[C@H]1[C@@H]3C[C@@H](O)[C@](O)(C(=O)CO)[C@@]3(C)C[C@H](O)[C@@]12F`, for which, in assay [3], the Potency is 9.27 µM (active). The Potency result in [4], in assay [1] and in assay [2] was “inactive” each time.
With `C[N+](C)(C)CCOC(N)=O`, the Potency entry in assay [1] and in assay [2] was “inactive” in each case.
In the case of `CCCC(C(=O)OCCN(CC)CC)(c1ccccc1)c1ccccc1`, the Potency entry in assay [1] and in [2] was “inactive” each time.
For `CC(=O)OC(C)C[N+](C)(C)C` (stereo not given), the Potency result in assay [1] and in assay [2] was “inactive” in each case.
In the case of `COC(=O)C1=C(C)NC(C)=C(C(=O)OC(C)(C)CN(C)CCC(c2ccccc2)c2ccccc2)C1c1cccc([N+](=O)[O-])c1` (stereo not given), the Potency entry in assay [1] was “inactive”.
On to `CC(C)(C)c1ccc(C(=O)CCCN2CCC(OC(c3ccccc3)c3ccccc3)CC2)cc1`, for which the Potency entry in assay [1] and in assay [2] was “inactive” in each case.
Consider `CC(C)[N+](C)(CCOC(=O)C1c2ccccc2Oc2ccccc21)C(C)C`, for which the Potency entry in assay [1] and in assay [2] was “inactive” in each case.
On to `COC(=O)C1=C(C)NC(C)=C(C(=O)OCCN(C)Cc2ccccc2)C1c1cccc([N+](=O)[O-])c1` (stereo not given), for which the Potency result in assay [1] and in [2] was “inactive” throughout.
As for `CCOC(=O)c1cnc2c(cnn2CC)c1NN=C(C)C`, the Potency in [1] is 56.2 µM (active). Moreover, the Potency result with Furin (Homo sapiens) was “inactive”. Further, the result in assay [7], in [8] and in assay [6] was inactive.
Turning to `CC1=NS(=O)(=O)c2cc(Cl)ccc2N1`, the Potency entry in [1] and in [2] was “inactive” in each case.
Regarding `CN(C(=O)CCCOc1ccc2[nH]c(=O)ccc2c1)C1CCCCC1`, the Potency is 79.4 µM (active) in [1] and 26.7 µM (active) in assay [2].
The matching figures for `c1cc(CN2CCCCC2)cc(OCCCNc2nc3ccccc3s2)c1`: 22.4 µM (active) and “inactive”.
As to `C[n+]1cc2c3c(ccc2c2ccc4cc5c(cc4c21)OCO5)OCO3`, the Potency in assay [3] was 1.29 µM (active); in assay [5] it was 2.57 µM (active); in assay [4], 1.44 µM (active); in [1], 44.7 µM (active); in [2], 5.97 µM (active). In [6], the outcome was inactive.
Consider `OC(CCN1CCCCC1)(c1ccccc1)C1CCCCC1` (stereo not given), for which the Potency result in assay [1] and in [2] was “inactive” each time.
For the molecule `NC1=NCC2c3ccccc3Cc3ccccc3N12` (stereo not given), the Potency entry in assay [1] and in assay [2] was “inactive” each time.
For the molecule `NC(N)=NC(=O)Cc1c(Cl)cccc1Cl`, the Potency entry in assay [1] and in assay [2] was “inactive” throughout.
As to `CCCNC(C)C(=O)Nc1ccccc1C` (stereo not given), the Potency result in [1] and in assay [2] was “inactive” throughout.
For `CCCCCCCC/C=C\CCCCCCCC(=O)NCc1ccc(O)c(OC)c1`, in [1], the Potency result is “inactive”.
Turning to `FC(F)(F)c1ccccc1-n1ccnc1`, the Potency result in [1] and in assay [2] was “inactive” in each case.
Consider `C[C@@H](O)[C@H]1C(=O)N2C(C(=O)O)=C(SCCN=CN)C[C@H]12`, for which the Potency result in [1] and in assay [2] was “inactive” throughout. For the same molecule, in assay [6], the call was inactive.
